Arbovirus inh – antivirals against arbovirus infection; arbovirus infection cell-based antiviral screen; inhibition, % at 10 µM; 200,000 tested, 0.37% active; in the data active = inhibition above about 30%
WT yeast gro inh – growth inhibition of WT yeast, mitochondrial fusion screen; mitochondrial fusion phenotypic screen, WT strain; inhibition, % at 10 µM; 190,000 tested, 2.1% active; AID 1362; in the data active = inhibition above about 58%; tested in S. cerevisiae
L major viab – Leishmania major promastigote growth inhibition; Leishmania major promastigotes, resazurin fluorescence viability; AID 1063; 200,000 tested, 9% active; inhibition, % at 10 µM; in the data active = inhibition above about 50%;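 note: promastigotes grown with compound for 44 hours at 28 °C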
CHOP inhibitor – blocks CHOP induction under ER stress; 220,000 tested, 3.8% active; CHO-K1 CHOP-promoter luciferase, tunicamycin-induced, 15-18 h; AID 2732; inhibition, % at 10 µM;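 active = compounds that reduced the stress-induced luciferase reporter signal by more than about 70% of percent inhibition, limit read from the data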
Numbers stand for hits; – = inactive; · = no result given. This is a sample that favours compounds with a hit; in the whole collection about 12% have one here.

SMILES | Arbovirus inh | WT yeast gro inh | L major viab | CHOP inhibitor
CN(/N=C/c1ccc([N+](=O)[O-])o1)c1ccccc1 | – | – | 70.6 | –
Cc1ccc(-c2nnc(N3CCCCC3)c3ccccc23)cc1S(=O)(=O)N1CCN(C)CC1 | – | – | – | –
CCOC(=O)C(C)Sc1nc2c(c(-c3cccs3)c1C#N)CCC2 (centres undefined) | – | – | 54 | –
Cc1ccc2c(c1)C(c1ccncc1)=NNC(c1cccnc1)=N2 | – | – | – | –
Cc1ccsc1/C=C/C1=Cc2c(sc(NC(=O)CSc3n[nH]c(N)n3)c2C#N)C(C)(C)C1 | – | – | 100 | –
CNC(=S)N(CCc1ccc(OC)c(OC)c1)Cc1cc2c(C)cc(C)cc2[nH]c1=O | – | – | 69 | –
O=C(c1ccc2ccccc2c1)C1CCCN(C(=O)c2noc3c2CCCC3)C1 (centres undefined) | – | – | – | –
Cc1ccc(CN2CCN(/N=C\C=C\c3ccccc3)CC2)cc1 | – | – | – | –
Cc1ccc(S(=O)(=O)N2CCOCC2)cc1C(=O)Nc1ccc(-c2cn3ccsc3n2)cc1 | – | – | – | –
CCCCN(Cc1ccccc1)S(=O)(=O)c1cc(Br)cc2c1N(C(C)=O)C(C)C2 (centres undefined) | – | – | 98.2 | 84.4
COc1cccc2[nH]c3c(N4CCCC(C)C4)ncnc3c12 (centres undefined) | – | – | 99 | –
CN(C)c1ccc(P(=O)(OC2CCCCC2)C(O)c2ccncc2)cc1 (centres undefined) | · | · | · | –
CCCc1ccc(Oc2cc(N3CCOCC3)nc(-c3ccccc3)n2)cc1 | · | · | – | ·
O=C(O)C(=O)Cc1c[nH]c2ccccc12 | – | – | – | –
Cc1c(C(=O)NC(C)C)sc2ncn(CC(=O)N3CCC(C)CC3)c(=O)c12 | – | – | – | –
O=C(NC1CCCCC1)C(c1ccccc1F)N(Cc1ccco1)C(=O)Cn1nnc2ccccc21 (centres undefined) | – | – | – | –
Cc1oc(-c2cccc(Cl)c2)nc1CN1CCCC(C(=O)NCCCN2CCOCC2)C1 (centres undefined) | – | – | 101 | –
O=C(CSc1nnc(SCc2cccc3ccccc23)s1)N/N=C/C=C/c1ccccc1[N+](=O)[O-] | – | – | – | –
CC1=CC(C)C2(CO)COC(c3ccccc3O)C1C2C (centres undefined) | – | – | – | –
COc1cccc(-c2nc(-c3ccccc3)nc(N3CCN(C)CC3)c2C#N)c1 | – | 81 | 51 | 77
CC1CCN(CC(O)COc2ccc(F)cc2)CC1 (centres undefined) | – | – | – | –
COc1ccc(-n2c(SCC(=O)NCC3CCCO3)nc3n[nH]c(C)c3c2=N)cc1 (centres undefined) | – | – | – | –
COc1cccc(NC(=S)N/N=C2\CC3CCC2(C)C3(C)C)c1 (centres undefined) | – | 70.7 | 88.7 | –
Cc1cc(NC2CCCCC2)nc2ccccc12 | – | – | 84 | –
CCOc1ccc(/C=N/NC(=O)COc2ccccc2-c2ccccc2)cc1 | – | – | – | 78
SMILES | Arbovirus inh | WT yeast gro inh | L major viab | CHOP inhibitor
Nc1nonc1-n1nnc(C(=O)N/N=C/c2ccc(Br)cc2)c1CSC1=NCCS1 | – | – | – | –
O=C1c2ccccc2C(=O)N1CCCCN1CCN(CCCCN2C(=O)c3ccccc3C2=O)CC1 | · | · | – | ·
O=[N+]([O-])c1ccc2nc(-[n+]3c(-c4ccccc4)cc(-c4ccccc4)cc3-c3ccccc3)[nH]c2c1 | – | – | 89.1 | –
CCCCCCN(C(=O)CCl)c1ccccc1 | · | · | · | –
O=[N+]([O-])c1ccc2nc(-c3ccc(Cl)cc3)[nH]c2c1 | – | 62.9 | – | –
O=C(O)c1ccc(COc2ccccc2Cl)cc1 | – | – | – | –
COc1ccc(CN(C(=O)c2ccc(-c3ccccc3)[nH]2)C(C(=O)NC(C)(C)C)c2ccncc2)cc1 (centres undefined) | – | – | 93 | –
NC(=O)C1CCN(CC(=O)NC(=O)NC2CCCC2)CC1 | – | – | – | –
COc1ccccc1NS(=O)(=O)c1cc(NC(=O)Nc2ccccc2)ccc1N1CCCCC1 | – | – | 91 | –
Clc1ccc(-c2nc3ccccn3c2CN2CCCCC2)cc1 | – | – | 77 | –
CCCCOC(=O)C1=C(C)Nc2ncnn2C1c1cccc(OC)c1OC (centres undefined) | – | – | – | –
CC(NC(=O)COC(=O)c1cn(-c2ccccc2)nc1-c1cccs1)c1ccccc1 (centres undefined) | – | – | – | 90
CCOc1cc2[nH]c(=O)n(CCCC(=O)N(C)Cc3ccccc3)c(=O)c2cc1OCC | – | – | – | –
CC1CC(CC(=O)NNc2nc(-c3ccccc3)cs2)C(=O)O1 (centres undefined) | – | – | – | –
COc1cc(/C=N/n2nnnc2N)ccc1OCc1c(C)no[n+]1[O-] | – | – | 54 | –
